Source: PubChem
Most compounds without a hit are left out; they make up all but 12% or so of the library.
PLAP act – human PLAP activation | purified PLAP enzyme, luminescent substrate read-out; hits give high values | activation fold at 20 µM | hit rate 1.2% among 96,000; in the data active means activation fold above about 2
PostGolgi ctrl – growth of the yeast control strain, post-Golgi counter-screen; efflux-deficient yeast background strain, growth absorbance A615, 16 h; inhibition, % at 10 µM; hit rate 5% among 98,000; AID 738
PostGolgi yeast – growth inhibition of a yeast mutant, post-Golgi transport screen. post-Golgi transport phenotypic cell assay. inhibition, % at 10 µM. hit rate 0.9% among 98,000. AID 739;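 further: yeast cells grown in 1536-well plates; yeast grown about 18 h at 30C before absorbance read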
D1 allo mod – allosteric modulators of human D1 dopamine receptor | HEK293 D1, CRE-luciferase, dopamine EC30 potentiation; actives deviate in either direction | B-score at 10 µM | hit rate 5.9% among 58,000;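 active means luminescence count or its row- and column-corrected plate score outside the 99.7% band of the plate's sample wells, on either side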
Target sequence (P21728 whole entry, looked up): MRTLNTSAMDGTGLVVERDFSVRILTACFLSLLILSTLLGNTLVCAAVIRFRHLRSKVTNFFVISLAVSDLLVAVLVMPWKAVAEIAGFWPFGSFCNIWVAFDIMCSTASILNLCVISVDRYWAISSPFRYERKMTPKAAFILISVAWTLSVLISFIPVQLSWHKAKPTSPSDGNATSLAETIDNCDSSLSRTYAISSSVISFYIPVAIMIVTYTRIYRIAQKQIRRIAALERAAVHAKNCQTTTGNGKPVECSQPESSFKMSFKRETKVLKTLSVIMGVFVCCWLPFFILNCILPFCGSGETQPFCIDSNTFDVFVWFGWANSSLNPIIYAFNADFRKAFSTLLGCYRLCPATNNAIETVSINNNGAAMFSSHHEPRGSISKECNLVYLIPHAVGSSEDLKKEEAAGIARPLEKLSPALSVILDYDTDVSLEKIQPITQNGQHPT
Cav32 inh – inhibitors of human Cav3.2 T-type calcium channel. B-score at 10 µM. Cav3.2-expressing cells, Fluo-4 calcium fluorescence FDSS; hits give low values. O95180. hit rate 4% among 100,000;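 active means single-dose well whose peak fluorescence ratio is a statistical outlier from its plate by either plate-standardised score or position-corrected B-score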
hDAT+cocaine – changed human dopamine transporter uptake under cocaine IC80; hit rate 1.3% among 110,000; Q01959; B-score at 10 µM; LLC-PK1 hDAT cells, [14C]-dopamine uptake with cocaine IC80; actives deviate in either direction;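 active means Z score or B-score, a plate-position-corrected score, falls beyond the plate's 99.7% confidence bounds, in either direction; inactive means both scores lie inside the 99.7% bounds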;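 further: scored against the spread of the other compound wells on the same plate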
Numbers without * were called inactive; x = not tested or not shown. Unless noted, no stated cut-off is given here; in the data, active means inhibition above about 30%; inactive means the rest.

SMILES	PLAP act	PostGolgi ctrl	PostGolgi yeast	D1 allo mod	Cav32 inh	hDAT+cocaine
CCn1c(SCC(=O)Nc2ccc3c(c2)OCO3)nc2c(c1=O)SC(C)C2 (stereo not drawn)	0.9	74*	6	1.6	1.6	-0.31
O=C(NC1CC2CCCC(C1)N2Cc1ccco1)NC12CC3CC(CC(C3)C1)C2 (stereo not drawn)	2.2*	8	-4	2.1	-2.4	-7.4*
COc1ccc(C2=NNC(c3cccs3)=Nc3ccc(OC)cc32)cc1	x	x	x	x	-2.1	0.54
CCOC(=O)c1c(NC(=O)CSc2nnnn2-c2ccccc2)sc2c1CCC(C)C2 (stereo not drawn)	1.5	5	-6	x	-0.53	x
COc1ccc(NC(=S)NCCSc2ccc(C)cc2)c(OC)c1	x	x	x	x	-6.5*	1
CCNc1nc(NCC)n2c(SCc3ccc(F)cc3)nnc2n1	1	4	17	x	1.1	-0.0076
Cc1cc(C)c(C#N)c(=N)o1	1	3	12	x	x	x
COc1ccc(C(=O)Nc2nc(-c3cccs3)cs2)cc1	0.8	16	1	x	-8.9*	-0.055
O=c1[nH]ncc(N/N=C/c2ccccc2)c1Cl	0.8	2	-12	x	0.71	-0.84
CC(C)(C)C(=O)Cn1c(=N)n(Cc2ccccc2Cl)c2ccccc21	0.6	15	3	x	-5*	0.4
COc1ccc(-c2csc(N(Cc3ccccc3)C(=O)COc3ccc(Cl)cc3)n2)cc1	1	5	-2	x	0.44	-0.049
COc1ccc(N2CCN(Cc3cc(=O)oc4ccc(C)cc34)CC2)cc1	0.9	11	-2	x	0.24	-0.23
O=C(Cn1nnc(-c2ccc(Cl)cc2)n1)NC1CC2CCC1C2 (stereo not drawn)	0.9	15	37*	x	-4.6*	-0.6
CN(C)CCCNC(=O)C1CCNCC1	0.8	9	8	-3*	0.69	0.51
Cc1ccc(C(=O)Oc2ccccc2N2C(=O)C3CCCCC3C2=O)cc1 (stereo not drawn)	1.1	10	4	x	x	x
CCCC(c1nnnn1Cc1ccc(OC)cc1)N1CCN(c2ccccc2)CC1 (stereo not drawn)	1.2	31*	3	-1.8	x	-0.59
Clc1cccc(CN2CCC(Cc3ccccc3)CC2)c1	0.9	16	3	x	1.5	-0.58
O=C1COc2ccc(C(=O)c3ccccc3C(=O)NCc3ccccc3)cc2N1	0.9	8	-3	x	-7.2*	-0.23
Cc1cc(C(=O)N2CCN(Cc3ccc4c(c3)OCO4)CC2)cs1	1.3	-1	-5	-2.4	-0.33	-0.92
CCOc1ccc2nc(NC(=O)CCC(=O)c3cccs3)sc2c1	1.4	5	-23	x	-0.0019	-0.51
COC1(OC)C=CC(=O)C=C1NC(=O)c1ccccc1OC(C)=O	x	x	x	x	0.74	-0.35
Cn1cc(C(=O)N2CCN(C(=O)c3ccco3)CC2)c2c3ccccc3n(C)c2c1=O	1.2	23	7	0.93	1.6	-0.43
O=C1c2cccnc2C(=O)N1Cc1ccc(Cl)cc1	1.4	7	19	x	1	-0.82
CCC(=O)NC(c1ccccc1)c1nc2ccccc2[nH]1 (stereo not drawn)	1.3	-2	-4	-0.63	0.31	-0.7
O=S(=O)(c1ccccc1)N(C1=NCCS1)S(=O)(=O)c1ccccc1	0.8	10	11	-0.17	-0.022	-0.33
SMILES	PLAP act	PostGolgi ctrl	PostGolgi yeast	D1 allo mod	Cav32 inh	hDAT+cocaine
Cc1nn(C(=O)c2cccnc2)c(C)c1Sc1ccc(Br)cc1	1.3	33*	19	x	0.42	-0.81
COc1ccc(OC)c(N2CC(O)=C(c3nc4ccccc4s3)C2=N)c1	2*	3	-6	x	-0.48	2.2
C=CCN(CC=C)C(=S)NC(=O)c1ccc(-c2ccccc2)cc1	1	7	25	x	-4.4*	0.2
CC1CCCN(C(C(=O)Nc2ccc3c(c2)OCCO3)c2ccccc2)C1 (stereo not drawn)	1.2	12	-6	-1.5	-0.62	0.47
Cn1c(Cn2c(=O)sc3ccccc32)nnc1SCC(=O)NC1CCCCC1	x	8	3	x	-0.056	-0.099
COc1ccccc1N1CCN(C(=O)c2cc(C3CC3)on2)CC1	1.3	3	9	0.28	-0.43	1.2
Cc1ccc(NC(=S)NC(=O)c2c(-c3ccccc3Cl)noc2C)cc1	1.2	25	-5	x	x	x
CC(=O)c1c(C(C)=O)c(C)n(Cc2ccc(Cl)cc2)c1C	1	6	-2	x	0.016	-1.5
O=C(CNc1ccc(Oc2ccccc2)cc1)N1CCOCC1	1.1	-9	-6	-1.7	0.69	-0.81
CC(C)(C)C1=Nn2c(nnc2-c2ccccn2)SC1	1.1	9	1	x	0.027	-0.65
CC(C)NC(=O)c1onc(CSc2ccccc2F)c1C(=O)O	0.9	39*	-2	x	0.67	0.11
COc1ccccc1-c1nc(C#N)c(N2CCCCCC2)o1	1.4	42*	-10	x	-2.3	-0.34
O=C(CCNS(=O)(=O)c1cccc2nsnc12)N1CC(=O)N(CCc2ccccc2)C(=O)C1	1	-1	-1	-0.37	x	0.019
O=C(CSc1nc(-c2ccc(F)cc2)cc(C(F)(F)F)n1)NCc1ccco1	x	x	x	x	-0.79	-0.97
C[C@H](NC(=O)CCC1CCC(=O)N1)c1ccccc1 (stereo partly drawn)	x	x	x	x	0.74	-0.54
CC1CCN(S(=O)(=O)c2cccc(C(=O)NCc3cccs3)c2)CC1	0.8	24	22	x	-7.3*	0.57
Brc1ccc(OCc2ccccc2)c(CNCc2ccncc2)c1	1.3	95*	101*	x	0.17	1.6
CCc1cccc2c(C#N)cn(CC(=O)NCc3ccco3)c12	1.3	10	-4	-0.29	-2	-0.86
CCOC(=O)CN(C(=O)CSc1nnc2c(n1)[nH]c1ccc(F)cc12)c1ccccc1	1.3	8	3	x	-4.3*	0.21
O=C1CN(C(=O)c2cc(Br)c(Br)s2)c2ccccc2N1	1.1	37*	-3	x	-5.6*	-0.54
Cc1ccc(C(=O)Nc2ccc(S(=O)(=O)N3CCc4ccccc4C3)cc2)o1	1.4	48*	1	-0.02	-2.8	-0.015
CS(=O)(=O)N(CCc1ccccc1)CC(=O)Nc1ccc(OCc2ccccc2)cc1	0.8	17	-17	x	-4.2*	-0.74
Cc1ccc(CC(=O)Nc2nc3ccccc3s2)cc1	1.1	24	-3	x	-6.7*	0.3
O=C(Nc1ccccc1)c1ccc(N2CCN(c3ccccc3)CC2)c(S(=O)(=O)N2CCOCC2)c1	1.6	18	6	x	-6*	-0.028
CCCCc1c(C(=O)O)cc(OC)cc1C(=O)O	0.9	x	x	0.45	-0.24	0.12
Cc1ccc(-c2nc3cccnc3o2)cc1NC(=O)COc1ccc(C(C)(C)C)cc1	1.4	42*	5	x	-0.79	0.92
Cc1ccc2nc(NC(=O)CCn3c(=O)sc4ccccc43)sc2c1	1	70*	5	x	-3	2
COc1ccc(C2C(C(=O)Nc3ccc4c(c3)OCCO4)c3ccccc3C(=O)N2C)cc1 (stereo not drawn)	0.9	31*	3	x	-0.12	-0.71
